The compounds below were run against AMP-activated protein kinase, AMPK (Homo sapiens) (UniProt P54646+O43741+P54619+Q9UGJ0+Q9Y478+Q13131+Q9UGI9) (assay: AMP-dependent Kinase enzyme assay. An in vitro enzyme assay that detects ADP turnover that is directly proportional to AMPK activity. This uses naive AMPK that is activated during the assay with MK-8722). Settings: 30 µM.
Assay type: functional
Parameters: scale not given: direction of the effect not stated beside the values

Compound | Percent Effect
CNC(=O)c1noc(CN2CC[C@](C)(O)[C@H](C)C2)n1 | -4.9%
CC(C)N(CCO)C(=O)c1cc(COc2ccc3c(c2)CCCC3)on1 | -2.41%
CCCS(=O)(=O)NCc1nc(C)cc(N2CCCC2)n1 | 4.77%
COCC1CCN(c2ccnc3ccsc23)C1 (stereo not drawn) | 4.92%
CCn1ncnc1C1CC(=O)NCc2nc(N3CCOCC3)sc21 (stereo not drawn) | -10.6%
CN(C)c1nc(N)nc(CN2CCC(c3ccccc3)CC2)n1 | -6.86%
CN(C)Cc1cccc(-c2cccnc2C(=O)NCc2ccco2)c1 | 20%
O=C(c1ccc(=O)[nH]c1)N1CCC(Oc2cccc(C(F)(F)F)c2)CC1 | -3.39%
CCC(CNS(=O)(=O)c1cccc(C(=O)OC)c1)N1CCCC1 (stereo not drawn) | -8.76%
CCN(C(=O)Cn1cc(Cl)cn1)c1ccccc1 | -10.4%
O=S(=O)(NCCCn1cncn1)c1ccc2c(c1)CCO2 | 4.51%
O=C(Cn1ccc(=O)[nH]c1=O)NCc1cccnc1OCC(F)(F)F | -4.52%
COCCN1CC(=O)N2CC[C@@H](O)C[C@H]2C1=O | -8.25%
CCOC(=O)N(C)CC(=O)NCCc1coc(-c2ccc(C)cc2)n1 | -1.7%
CCc1csc(CNc2cc(C)nc(-c3cccnc3)n2)n1 | 18.4%
CCC(=O)NC1CCCN(c2cncc(OCc3ccccc3)n2)C1 (stereo not drawn) | 5.23%
O=S(=O)(N1CCOCC1)N1CCCCC1CCn1cccn1 (stereo not drawn) | 29.5%
COC(=O)CSCc1nc(-c2ccc(Cl)cc2)no1 | -4.75%

— ChEMBL document CHEMBL3988442, “University of Dundee, Small-Polar-MMV Screening Library” (2021)
